Source: PubChem
Shown are actives, neighbours in structure and some others; about 2.3% of the full set was active somewhere.
Pol kappa inh = inhibitors of human DNA polymerase kappa | Q9UBT6 | purified Pol kappa, fluorescent DNA synthesis assay, 10 min | Potency, µM (titrated, usually from 107 µM), usual class: inhibitors | 400,000 compounds, 0.53% hits
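Readout: fluorescence, taken kinetically at 0 and 10 min. Conditions: 10 nM Pol kappa, 15 min RT compound preincubation, 50 nM substrate final. Controls: enzyme-free buffer wells.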
POLH inh = blocks human DNA polymerase eta activity. recombinant Pol eta, fluorescent DNA replication assay. AID 588591. 390,000 compounds, 1.2% hits. Potency, µM (highest dose often 114 µM), usual class: inhibitors
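Pol eta (10 nM) was preincubated with compounds for 15 min at room temperature, after which fluorescent replication substrate (50 nM final) was added to start the reaction. Fluorescence was read kinetically at 0 and 10 min.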
WRN inhibitor = inhibitors of human WRN helicase; 360,000 compounds, 0.46% hits; Q14191; Potency, µM (series often up to 114 µM), most hits filed as inhibitors; AID 651768; WRN helicase unwinding, fluorescent forked duplex, kinetic; note: nearly all actives have a fitted effect of over 55% in size
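Primary qHTS, 1536-well format. 20 nM WRN + compound, 15 min RT; start with 100 nM forked fluorophore/quencher duplex, 2 mM ATP (final); kinetic read ex 525/em 598 nm.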
POLB inh = inhibitors of human DNA polymerase beta; Pol beta primer extension/strand displacement, fluorescence kinetic; Potency, µM (doses to about 114 µM), hits mostly inhibitors; 340,000 compounds, 1.3% hits; AID 485314
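Pol beta (10 nM) and compounds were preincubated 15 min at room temperature, then 50 nM substrate (final) started primer extension/strand displacement. Reads were taken at 0 and 10 min; concentration-response data were fitted to a four-parameter Hill equation.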
Pol iota inh = inhibitors of human DNA polymerase iota | 390,000 compounds, 1% hits | Potency, µM (doses to about 115 µM), most hits filed as inhibitors | Pol iota fluorescent replication assay, 10 min
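Pol iota at 10 nM preincubated 15 min with compounds at room temperature; reaction started with fluorescent substrate, 50 nM final. Fluorescence read kinetically at 0 and 10 min; buffer-only wells as negative control.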
Numbers stand for hits; [ ] = dose if it differs, or a comment. Calls come from the whole dose curve; as a rule, active = well fitted curve in the direction sought with a large enough effect; inconclusive = small, poorly fitted or top-dose-only effect, or another doubt; inactive = no such curve, though single readings can be large; an effect the other way counts as inactive or inconclusive.

COc1ccc2[nH]c(C)cc2c1 was read as Pol kappa inh inactive and Pol iota inh inactive.
Screening Cn1ncc(N=Cc2c(O)ccc3ccccc23)c1C(=O)Nc1cccc(Cl)c1 returned Pol kappa inh inactive, POLH inh 50µM, WRN inhibitor inconclusive, POLB inh inactive and Pol iota inh inconclusive.
For Nc1nc(N)nc(-c2cc(Cl)ccc2Cl)n1 the results were Pol kappa inh inactive, POLH inh inactive, WRN inhibitor inactive[11.6 µM] and Pol iota inh 79.4µM.
Screening Cc1ccc(-n2c(Cc3cccn3C)nnc2SCC(=O)NCc2ccc3c(c2)OCO3)cc1 returned Pol kappa inh inactive, POLH inh inactive, WRN inhibitor inactive[11.6 µM], POLB inh 8.9µM and Pol iota inh inconclusive.
Cc1ccc(C(=O)NN2C(=O)c3ccc(S(=O)(=O)c4ccc(C(=O)O)cc4)cc3C2=O)cc1 was read as Pol kappa inh inactive, POLH inh inactive, WRN inhibitor inactive, POLB inh inconclusive and Pol iota inh inactive.
Screening C[C@@H]1NC(=O)c2cc([N+](=O)[O-])cc(I)c2NCCCC[C@@H](C(N)=O)NC(=O)[C@H](CCC(=O)O)NC1=O returned Pol kappa inh inconclusive, POLH inh 22µM, WRN inhibitor inactive, POLB inh inactive and Pol iota inh 40µM.
Screening Brc1ccc(C2=CC(c3cccs3)n3ncnc3N2)cc1 (stereo unspecified) returned Pol kappa inh inactive, POLH inh inconclusive, WRN inhibitor inactive, POLB inh 50µM and Pol iota inh inconclusive.
CCOc1ccc(-c2csc(-c3c(N)c(C(=O)c4ccc5c(c4)OCO5)n4ccccc34)n2)cc1 was read as Pol kappa inh inactive, POLB inh inactive and Pol iota inh inactive.
For O=c1c(Cl)c(N2CCCCC2)cnn1-c1nc2ccccc2[nH]1 the results were Pol kappa inh inactive, POLH inh inactive, WRN inhibitor inactive, POLB inh inactive and Pol iota inh inactive.
For C=CCn1c(NC(=O)c2ccccc2Cl)c(C#N)c2nc3ccccc3nc21 the results were Pol kappa inh inactive, POLH inh 32µM, WRN inhibitor inactive[11.6 µM], POLB inh inactive and Pol iota inh inconclusive.
`CC1(OC(=O)C2CCCC2)C(=O)C=C2C=C(c3ccsc3)OC=C2C1=O` (stereo unspecified) gave Pol kappa inh inconclusive, POLH inh 32µM, WRN inhibitor inconclusive, POLB inh 35µM and Pol iota inh 45µM.
`O=C1CSc2nc3ccccc3n21` gave Pol kappa inh inactive, POLH inh inactive, WRN inhibitor inactive, POLB inh inactive and Pol iota inh inactive.
CCN(CC)c1ccc(NS(=O)(=O)c2cc(-c3onc(C)c3C)ccc2OC)c(C)c1 was read as Pol kappa inh inactive, POLH inh inactive, POLB inh inactive and Pol iota inh inactive.
Screening O=C1CSc2ccc(S(=O)(=O)NCc3ccccc3Cl)cc2N1 returned Pol kappa inh inactive, POLH inh inconclusive, WRN inhibitor inactive, POLB inh inactive and Pol iota inh inactive.
Screening CC(=O)N1CCc2cc(S(=O)(=O)CCC(=O)N3CCN(c4ccccc4)CC3)ccc21 returned Pol kappa inh inactive, POLH inh inactive, WRN inhibitor inactive, POLB inh 1.3µM and Pol iota inh inactive.
`O=C(O)c1cc(S(=O)(=O)Nc2ccc3oc(=O)sc3c2)ccc1O` gave Pol kappa inh inconclusive, POLH inh 14µM, WRN inhibitor 28µM, POLB inh 50µM and Pol iota inh inconclusive.
`CSc1cccc(Nc2nc3c(S(=O)(=O)c4ccccc4)nnn3c3ccc(Cl)cc23)c1` gave Pol kappa inh inactive, POLH inh inactive, POLB inh inactive and Pol iota inh inactive.
`COc1ccc(C(=O)Nc2nc3c(s2)Cc2cc(OC)ccc2-3)cc1` gave Pol kappa inh inactive, POLH inh inconclusive, WRN inhibitor inactive, POLB inh inactive and Pol iota inh inconclusive.
O=C(O)CN1C(=O)/C(=C\c2ccccc2OCc2ccc(Cl)cc2Cl)SC1=S was read as Pol kappa inh inactive, POLH inh 45µM, WRN inhibitor inconclusive, POLB inh 20µM and Pol iota inh inconclusive.
`CCCCOC(=O)c1ccc(NC(=O)Cc2coc3c(C)c(C)ccc23)cc1` gave Pol kappa inh inactive, POLH inh inactive, POLB inh inactive and Pol iota inh inactive.
CCC(C)NC(=O)Cn1c(=O)n(Cc2ccc(C(=O)NCc3ccccc3OC)cc2)c(=O)c2ccccc21 (stereo unspecified) was read as Pol kappa inh inactive, POLH inh inactive, POLB inh inconclusive and Pol iota inh inactive.
O=C(O)c1ccc(S(=O)(=O)c2ccc3c(c2)C(=O)N(NC(=O)c2ccc(O)cc2)C3=O)cc1 was read as Pol kappa inh inactive, POLH inh inactive, WRN inhibitor inactive, POLB inh 28µM and Pol iota inh inactive.
Cc1cc(Cl)ccc1NS(=O)(=O)c1cc2[nH]c(=O)c(=O)[nH]c2cc1C was read as Pol kappa inh inactive, POLH inh inactive, POLB inh inactive and Pol iota inh inactive.
CC(=O)N(c1ccc2oc(=O)sc2c1)S(=O)(=O)c1ccc(C(=O)O)cc1 was read as Pol kappa inh inconclusive, POLH inh 35µM, WRN inhibitor inconclusive, POLB inh inactive and Pol iota inh 3.5µM.
CC(C)C[C@H](NC(=O)[C@H](CO)NC(=O)[C@H](C)NC(=O)[C@H](CCCN=C(N)N)NC(=O)[C@H](CCCN=C(N)N)NC(=O)[C@@H](N)CC(C)C)C(=O)NCC(=O)O was read as Pol kappa inh inactive.
`Cc1cn2c(=O)cc(COC(=O)c3cccc(NC(=O)COc4ccccc4Cl)c3)nc2s1` gave Pol kappa inh inactive, POLH inh inactive, POLB inh inactive and Pol iota inh inactive.
`Cc1cnc2ccccc2c1C` gave Pol kappa inh inactive and Pol iota inh inactive.
For O=C(O)CN1C(=O)/C(=C\c2cc(Br)ccc2OCc2ccccc2Cl)SC1=S the results were Pol kappa inh inactive, POLH inh 40µM, WRN inhibitor 56µM, POLB inh 32µM and Pol iota inh inconclusive.
Cc1cc(SCC(=O)N/N=C/c2ccc(O)c(O)c2O)c(C)cc1Br was read as Pol kappa inh inconclusive, POLH inh inconclusive, WRN inhibitor 50µM, POLB inh inconclusive and Pol iota inh inconclusive.
Screening O=C(/C=C/c1ccc([N+](=O)[O-])cc1)/C=C/c1ccco1 returned POLB inh 10µM.
`CCCCOc1cccc(C2c3c(-c4cc(C)ccc4O)n[nH]c3C(=O)N2CCOC)c1` (stereo unspecified) gave Pol kappa inh inactive, POLH inh inactive, POLB inh inactive and Pol iota inh inactive.
Cc1ccc(-c2nnn(CC(=O)Nc3ccc(S(=O)(=O)N4CCC(C)CC4)cc3)n2)cc1 was read as Pol kappa inh inactive, POLH inh inconclusive, WRN inhibitor inactive, POLB inh 35µM and Pol iota inh inconclusive.
